p53 mut binder = mutant p53 (human) binding. calls only. small molecule microarray binding, anti-GST fluorescence. AID 624136. 0.4% of 17,000 active;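 active = compounds whose four printed spots each glow above background more than chance allows, each with a p-value under 7%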
c-Myc SMM = c-Myc (human) binding; P01106; small molecule microarray, His-c-Myc binding, anti-His fluorescence; 1.5% of 17,000 active; calls only;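 active = spot fluorescence over background with P-value below 7% in all four replicate spots, showing protein binding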;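 also: score is binary with 100 for all four spots passing and 0 otherwise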
mut p53 react = mutant p53 pathway reactivation. SW480 PUMA-promoter luciferase. activation, % at 9.98 µM. 1.5% of 28,000 active; in the data active = activation above about 52%; inconclusive = no clear call, values can overlap the other calls
NFkB binder = binds human NF-kappa-B p105 on microarray. 1.3% of 17,000 active. P19838. calls only. Small molecule microarray, anti-His fluorescence binding;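 active = spot fluorescence over background significantly raised, with a chance value under 7% in all four replicate spots of the compound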;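 also: probe protein is his-tagged human p50 processed subunit at 1 µg/ml; raw spot fluorescence signals with no normalization applied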
Target sequence (P19838 1-433 limits assumed): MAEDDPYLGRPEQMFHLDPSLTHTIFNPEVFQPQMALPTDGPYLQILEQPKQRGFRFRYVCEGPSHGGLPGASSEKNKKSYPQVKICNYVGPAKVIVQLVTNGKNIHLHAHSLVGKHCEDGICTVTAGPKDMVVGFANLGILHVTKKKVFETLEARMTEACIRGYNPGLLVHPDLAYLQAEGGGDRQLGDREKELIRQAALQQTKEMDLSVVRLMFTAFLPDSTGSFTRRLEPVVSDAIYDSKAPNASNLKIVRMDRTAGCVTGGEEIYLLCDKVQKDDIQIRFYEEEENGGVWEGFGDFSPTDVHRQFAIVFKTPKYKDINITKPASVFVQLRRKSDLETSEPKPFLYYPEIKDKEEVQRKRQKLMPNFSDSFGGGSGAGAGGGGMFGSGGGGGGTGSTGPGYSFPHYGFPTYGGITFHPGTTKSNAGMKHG
STAT3 SMM = binds human STAT3 on microarray | Small molecule microarray, His-STAT3 binding, anti-His fluorescence | calls only | P40763 | AID 624138 | 0.2% of 17,000 active;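 active = compounds whose four printed spots each show fluorescence over background unusually high for their array block, chance value under 7%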
* = called active by the depositor; i = inactive; u = inconclusive; x = no result shown; + = active, no number. In the library only some 2.6% were active in any assay of this set; here they are far more common.

SMILES | p53 mut binder | c-Myc SMM | mut p53 react | NFkB binder | STAT3 SMM
COC(=O)c1ccc(COc2nc(C)cc(C)c2C#N)o1 | i | i | 49 | i | i
COc1ccc(Cl)cc1NC(=O)CSc1nc2ccccc2c(=O)[nH]1 | x | x | 5 | x | x
C[C@H](CO)N1C[C@H](C)[C@@H](CN(C)S(=O)(=O)c2ccccc2)OCCCC[C@H](C)Oc2ccc(N(C)C)cc2C1=O | + | i | 5 | i | i
Cc1ccccc1C(=O)Nc1ccc2nc(SCC(=O)Nc3ccc([N+](=O)[O-])cc3)sc2c1 | x | x | 20 | x | x
C[C@@H]1CN([C@@H](C)CO)C(=O)c2cccc(NC(=O)Nc3cccc4ccccc34)c2O[C@H]1CN(C)C(=O)Nc1ccc(C(F)(F)F)cc1 | i | i | -6 | + | i
OCc1c[nH]c2ccccc12 | x | x | -9 | x | x
CCOC(=O)c1ccc(COc2ccc(-c3cnc4ccccc4n3)cc2)o1 | i | i | 130* | i | i
C[C@H]1CCCCO[C@H](CN(C)C(=O)CCC(F)(F)F)[C@@H](C)CN([C@@H](C)CO)C(=O)c2cc(NC(=O)CCC(F)(F)F)ccc2O1 | i | i | 1 | i | i
C[C@@H]1CN([C@@H](C)CO)C(=O)c2cc(NC(=O)Nc3cccc4ccccc34)ccc2O[C@@H](C)CCCCO[C@H]1CN(C)CC1CC1 | x | x | 0 | x | x
C[C@@H]1CN([C@@H](C)CO)S(=O)(=O)c2ccc(C#Cc3cccnc3)cc2O[C@H]1CN(C)C(=O)Nc1ccc2c(c1)OCO2 | x | x | -23 | x | x
CCc1ccc(CCC(=O)Nc2ccc(C)c(C)c2)o1 | x | x | 71* | x | x
O=C(NCc1nc2ccccc2[nH]1)c1ccccc1 | i | i | 94* | i | i
C[C@@H]1CN([C@@H](C)CO)C(=O)c2cc(NC(=O)CCC(F)(F)F)ccc2O[C@@H](C)CCCCO[C@H]1CN(C)C(=O)CCC(F)(F)F | i | i | 4 | + | i
O=C(NCCC(c1ccc(F)cc1)c1ccco1)c1cccs1 (centres undefined) | x | x | 50* | x | x
O=C1C=CC(O)(/C=C/C(=O)OC[C@H]2O[C@@H](Oc3ccc(O)cc3)[C@H](O)[C@@H](OC(=O)/C=C/C3(O)C=CC(=O)C=C3)[C@@H]2O)C=C1 | i | i | 18 | i | i
CC(C)c1ccc(NC(=O)CNS(=O)(=O)c2ccc(Br)cc2)cc1 | x | x | -3 | x | x
CC(C)(OC(=O)c1ccccc1)[C@@H]1Cc2cc3ccc(=O)oc3cc2O1 | i | i | 13 | i | i
C[C@@H]1CN([C@@H](C)CO)C(=O)Cc2cc(NS(C)(=O)=O)ccc2O[C@@H]1CN(C)C(=O)Nc1ccc(C(F)(F)F)cc1 | i | i | -3 | i | i
Cc1cc(Cl)ccc1OCC(=O)Nc1cccc(NC(=O)c2ccccc2C)c1 | x | x | 57* | x | x
C[C@H]1CN([C@@H](C)CO)C(=O)c2cc(C#CCN(C)C)cnc2O[C@H]1CN(C)C(=O)CN1CCOCC1 | x | x | 7 | x | x
COc1cccc(NC(=O)CNC(=O)c2cccs2)c1 | x | x | 51* | x | x
CC(=O)n1nc(-c2ccc(Cl)cc2)nc1NCc1ccco1 | i | i | 148* | i | i
CCC(Sc1nc(C)cc(C)n1)C(=O)Nc1ccc(-c2nc3ccc(C)cc3s2)cc1 (centres undefined) | i | i | 85* | i | i
C[C@H](CO)N1C[C@H](C)[C@@H](CN(C)C(=O)NC2CCCCC2)Oc2c(NC(=O)Nc3ccc(C(F)(F)F)cc3)cccc2C1=O | i | + | -37 | + | i
C[C@@H]1CN([C@@H](C)CO)C(=O)c2cc(NC(=O)Nc3ccc(F)cc3)ccc2O[C@@H](C)CCCCO[C@H]1CN(C)Cc1ccc(C(=O)O)cc1 | i | i | 8 | i | i
SMILES | p53 mut binder | c-Myc SMM | mut p53 react | NFkB binder | STAT3 SMM
C[C@@H]1CN([C@@H](C)CO)C(=O)c2cc(-c3ccncc3)cnc2O[C@H]1CN(C)S(=O)(=O)c1ccc(F)cc1 | x | x | 1 | x | x
CC(C)NC(=O)Nc1ccc2c(c1)C(=O)N([C@@H](C)CO)C[C@H](C)[C@H](CN(C)Cc1ccccc1)OCCCC[C@@H](C)O2 | i | i | 5 | i | i
O=C(COc1ccc(Br)cc1CO)Nc1ccccc1F | x | x | 112* | x | x
COc1ccc(NC(=O)N(C)C[C@H]2Oc3c(NC(=O)c4ccc(-c5nccs5)cc4)cccc3C(=O)N([C@@H](C)CO)C[C@@H]2C)cc1 | i | i | x | i | i
COc1ccc([Si](C)(C)[C@H]2[C@H](CCO)O[C@@]3(C(=O)N(Cc4ccccc4)c4ccc(NC(=O)[C@H](C)O)cc43)[C@@H]2C)cc1 | + | i | x | + | i
CCCN(C)C[C@H]1OCCCC[C@@H](C)Oc2ccc(NS(=O)(=O)c3ccc(OC)cc3)cc2C(=O)N([C@@H](C)CO)C[C@H]1C | + | + | -3 | i | i
CC(C)NC(=O)Nc1ccc2c(c1)C(=O)N([C@@H](C)CO)C[C@H](C)[C@@H](CN(C)Cc1ccccc1)OCCCC[C@H](C)O2 | i | + | -13 | + | i
O=C(CSc1nc2ccc(NC(=O)c3ccccc3)cc2s1)Nc1cccc([N+](=O)[O-])c1 | x | x | 59* | x | x
CCCN(CCC)CC1CCCCN1CCNC(=O)N1c2ccccc2C(=O)Nc2cccnc21 (centres undefined) | + | i | 2 | i | i
CC(C)NC(=O)Nc1ccc2c(c1)C(=O)N([C@@H](C)CO)C[C@H](C)[C@@H](CN(C)Cc1ccccc1)OCCCC[C@@H](C)O2 | i | + | -1 | i | i
Cc1ccc(NC(=O)COc2ccc(Cl)c(C)c2)c([N+](=O)[O-])c1 | x | x | 59* | x | x
Cc1ccc(O)c(NC(=O)c2nc3ncccn3n2)c1 | i | i | 58* | i | i
C[C@@H]1CCCCO[C@H](CN(C)C(=O)CCC(F)(F)F)[C@@H](C)CN([C@H](C)CO)C(=O)c2cc(NC(=O)CCC(F)(F)F)ccc2O1 | + | + | -5 | + | i
COc1ccc(CN(C)C[C@H]2Oc3c(NC(=O)C4CCOCC4)cccc3C(=O)N([C@H](C)CO)C[C@@H]2C)cc1 | i | i | -3 | i | i
Cc1cccc(OCC(=O)Nc2cccc(-c3nnc(-c4ccccc4)o3)c2)c1C | x | x | 68* | x | x
CC(C)NC(=O)Nc1cccc2c1O[C@H](CN(C)Cc1ccccc1)[C@H](C)CN([C@@H](C)CO)C2=O | i | i | 6 | i | i
C[C@H]1CN([C@@H](C)CO)C(=O)CCCn2cc(nn2)CO[C@H]1CN(C)C(=O)Cc1ccccc1 | i | i | 4 | i | i
C[C@@H]1CN([C@@H](C)CO)C(=O)c2cc(NC(=O)C3CCCCC3)ccc2O[C@@H](C)CCCCO[C@H]1CN(C)C | i | i | 7 | i | i

High-throughput results (PubChem BioAssay)
